Test results: PubChem BioAssay (NCATS)
“And” between values parts separate entries of the source, which are not always exact repeats. Equal entries are not always repeated. Inconclusive results are not listed. The source made the active and inactive calls. Calls follow the shape of the dose curve; as a rule, active = well fitted curve in the direction sought with a large enough effect; inconclusive = small, poorly fitted or top-dose-only effect, or another doubt; inactive = no such curve, though single readings can be large; an effect the other way counts as inactive or inconclusive.

Assays:
CRL-7250 = normal cell line; assay: Cytotoxic Profiling of Annotated Libraries Using Quantitative High-Throughput Screening (AID 1296008); conditions: Five cell lines viability, CellTiter-Glo ATP luminescence, 48-72 h; max response: hits give low values; also: nearly all actives have a fitted effect of over 60% in size; as to max response: % is scaled to controls: 0 for no effect and ±100 for the full control effect
In short: (§1)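 Cells exposed to compounds for 48 or 72 hr at 37 degrees Celsius. Viability read as ATP-coupled luminescence with CellTiter-Glo after 10 min at room temperature.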

HaCat [1] = assay: as above; conditions: Five cell lines viability, CellTiter-Glo ATP luminescence, 48-72 h; max response: hits give low values
In short: as §1

KB-3-1 = assay: as above; conditions: Five cell lines viability, CellTiter-Glo ATP luminescence, 48-72 h; max response: hits give low values
In short: as §1

NIH3T3 [2] = assay: as above; conditions: Five cell lines viability, CellTiter-Glo ATP luminescence, 48-72 h; max response: hits give low values
In short: as §1

NIH3T3 [3] = assay: qHTS assay to identify novel small-molecules to repurpose for Merkel cell carcinoma treatment (AID 1296009); conditions: MCC and control cell lines, CellTiter-Glo viability, 72 h; series mostly up to 44.8 µM; also: nearly all actives have a fitted effect of over 60% in size
In short: (§2)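 CellTiter-Glo luminescence after 72 hr compound exposure at 37 degree celsius gave cell viability. Libraries NPC and MIPE were run as 8- and 11-point dose responses; RLUs normalized to DMSO (negative) and no-cell (cytotoxicity) controls.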

C33A = assay: Primary qHTS to identify gynecologic anti-cancer compounds using libraries of approved drugs and bioactive compounds (AID 1345084); conditions: Gynecologic cancer cell panel viability, ATPlite luminescence, 48 h; series mostly up to 57.5 µM; also: % is scaled to controls: 0 for no effect and ±100 for the full control effect; nearly all actives have a fitted effect of over 55% in size
In short: (§3)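 Luminescence from the ATPlite ATP-monitoring reagent indicates viable cell number; lower signal means cytotoxicity. Cells received compound 16 h after seeding and were exposed for 48 h across five concentrations.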

CAOV3 = assay: as above; conditions: Gynecologic cancer cell panel viability, ATPlite luminescence, 48 h; series mostly up to 57.5 µM
In short: as §3

CASKI = assay: as above; conditions: Gynecologic cancer cell panel viability, ATPlite luminescence, 48 h; series mostly up to 57.5 µM
In short: as §3

Es-2 = assay: as above; conditions: Gynecologic cancer cell panel viability, ATPlite luminescence, 48 h; series mostly up to 57.5 µM
In short: as §3

HeLa = assay: as above; conditions: Gynecologic cancer cell panel viability, ATPlite luminescence, 48 h; series mostly up to 57.5 µM
In short: as §3

Hek293T = assay: as above; conditions: Gynecologic cancer cell panel viability, ATPlite luminescence, 48 h, control line for the selectivity index; series mostly up to 57.5 µM
In short: as §3

JEG-3 = assay: as above; conditions: Gynecologic cancer cell panel viability, ATPlite luminescence, 48 h; series mostly up to 57.5 µM
In short: as §3

OV90 = assay: as above; conditions: Gynecologic cancer cell panel viability, ATPlite luminescence, 48 h; series mostly up to 57.5 µM
In short: as §3

HACAT [4] = assay: qHTS assay to identify novel small-molecules to repurpose for Merkel cell carcinoma treatment (AID 1296009); conditions: MCC and control cell lines, CellTiter-Glo viability, 72 h; at 44.8 µM (top of the series) unless noted; also: nearly all actives have a fitted effect of over 60% in size
In short: as §2

COc1cc(C(C)=O)c(OC)c2c1OC(C)(C)C=C2
inactive: outcome (CRL-7250) | max response (HaCat [1]) -6.75% | outcome (KB-3-1) | outcome (NIH3T3 [2]) | Potency (NIH3T3 [3]) | Potency (C33A) | Potency (CAOV3) | Potency (CASKI) | Potency (Es-2) | Potency (HeLa) | Potency (Hek293T) | Potency (JEG-3) | Potency (OV90)

C=C(COC(=O)C(O)C(O)CN)C12OC1C1(C)C(=CC2=O)C(O)C(O)CC1C (stereo not drawn)
inactive: max response (CRL-7250) -7.2% | max response (HaCat [1]) 0.561% | outcome (KB-3-1) | outcome (NIH3T3 [2]) | Potency (NIH3T3 [3]) | Potency (C33A) | Potency (CAOV3) | Potency (CASKI) | Potency (Es-2) | Potency (HeLa) | Potency (Hek293T) | Potency (JEG-3) | Potency (OV90)

O=C(NCCCn1ccnc1)c1cc(-c2ccco2)on1
inactive: max response (CRL-7250) -18.4% | outcome (HaCat [1]) | max response (KB-3-1) -0.296% | max response (NIH3T3 [2]) 2.29% | outcome (HACAT [4]) | Potency (C33A) | Potency (CASKI) | Potency (HeLa) | Potency (Hek293T) | Potency (JEG-3) | Potency (OV90)

CN(C)c1ccc(NC(=O)NS(=O)(=O)c2ccc(Cl)cc2)cc1
inactive: max response (CRL-7250) -11.7% | outcome (HaCat [1]) | outcome (KB-3-1) | max response (NIH3T3 [2]) -5.53% | outcome (HACAT [4]) | Potency (C33A) | Potency (CASKI) | Potency (Es-2) | Potency (HeLa) | Potency (Hek293T) | Potency (JEG-3) | Potency (OV90)

CCC[C@@]1(CCc2ccccc2)CC(O)=C([C@H](CC)c2cccc(NS(=O)(=O)c3ccc(C(F)(F)F)cn3)c2)C(=O)O1
inactive: outcome (CRL-7250) | max response (HaCat [1]) 2.03% | max response (KB-3-1) -13.2% and -6.18% | outcome (NIH3T3 [2]) | Potency (NIH3T3 [3]) | Potency (C33A) | Potency (CAOV3) | Potency (CASKI) | Potency (Es-2) | Potency (HeLa) | Potency (Hek293T) | Potency (JEG-3) | Potency (OV90)

N#Cc1cc(C2=Nc3ccc(Br)cc3NC(=O)C2)ccn1
inactive: max response (CRL-7250) -3.76% | max response (HaCat [1]) 4.97% | max response (KB-3-1) 4.39% | outcome (NIH3T3 [2]) | Potency (NIH3T3 [3]) | Potency (C33A) | Potency (CAOV3) | Potency (CASKI) | Potency (Es-2) | Potency (HeLa) | Potency (Hek293T) | Potency (JEG-3) | Potency (OV90)

C=C1CC[C@H]2C(=C)CC[C@H]3C(=C)C(=O)O[C@@H]3[C@@H]12
inactive: max response (CRL-7250) -11.6% | outcome (HaCat [1]) | max response (KB-3-1) -8.05% | max response (NIH3T3 [2]) -3.18% | outcome (HACAT [4]) | Potency (C33A) | Potency (CASKI) | Potency (Es-2) | Potency (HeLa) | Potency (Hek293T) | Potency (JEG-3) | Potency (OV90)

Cc1ccc(OC[C@H](O)[C@H](C)NC(C)C)c2c1CCC2
inactive: max response (CRL-7250) -3.77% | outcome (HaCat [1]) | max response (KB-3-1) 5.3% | max response (NIH3T3 [2]) 0.0465% | outcome (HACAT [4]) | Potency (CAOV3) | Potency (CASKI) | Potency (Es-2) | Potency (HeLa) | Potency (Hek293T) | Potency (JEG-3) | Potency (OV90)

CCCCc1ccc(NS(=O)(=O)c2ccc(F)cc2)cc1
inactive: outcome (CRL-7250) | max response (HaCat [1]) -1.98% | max response (KB-3-1) 4.06% | outcome (NIH3T3 [2]) | Potency (NIH3T3 [3]) | Potency (C33A) | Potency (CAOV3) | Potency (CASKI) | Potency (Es-2) | Potency (HeLa) | Potency (Hek293T) | Potency (JEG-3) | Potency (OV90)

Cn1nc(C(C)(C)C)cc1C(=O)N[C@@H](Cc1cccc(Cl)c1)C(=O)NCC#N
inactive: outcome (CRL-7250) | max response (HaCat [1]) -0.262% | max response (KB-3-1) 0.545% | outcome (NIH3T3 [2]) | Potency (NIH3T3 [3]) | Potency (C33A) | Potency (CAOV3) | Potency (CASKI) | Potency (Es-2) | Potency (HeLa) | Potency (Hek293T) | Potency (JEG-3) | Potency (OV90)

Fc1ccc(CN2CCC(Nc3ccc(C(F)(F)F)nn3)CC2)cc1F
inactive: max response (CRL-7250) -3.28% | outcome (HaCat [1]) | max response (KB-3-1) -12.1% | max response (NIH3T3 [2]) -5.8% | outcome (HACAT [4]) | Potency (C33A) | Potency (Es-2) | Potency (HeLa) | Potency (Hek293T) | Potency (JEG-3) | Potency (OV90)

CCc1c(Cl)c(O)c(Cl)c(O)c1C(=O)O[C@H]1[C@H](O)[C@H](OC)[C@H](OC/C2=C\C=C\C[C@H](O)/C(C)=C\[C@H](CC)[C@@H](O[C@@H]3OC(C)(C)[C@@H](OC(=O)C(C)C)[C@H](O)[C@@H]3O)/C(C)=C/C(C)=C/C[C@@H]([C@@H](C)O)OC2=O)O[C@@H]1C
inactive: outcome (CRL-7250) | max response (HaCat [1]) -22.3% | max response (KB-3-1) -8.77% | outcome (NIH3T3 [2]) | Potency (NIH3T3 [3]) | Potency (C33A) | Potency (CAOV3) | Potency (CASKI) | Potency (Es-2) | Potency (HeLa) | Potency (Hek293T) | Potency (JEG-3) | Potency (OV90)

O=C(N[C@H]1CCN(C(=O)c2cc(C(F)(F)F)cc(C(F)(F)F)c2)[C@H](Cc2ccc(Cl)cc2)C1)c1ccnc2ccccc12
inactive: max response (CRL-7250) 0.275% | max response (HaCat [1]) -2.45% | max response (KB-3-1) -7.03% | outcome (NIH3T3 [2]) | Potency (NIH3T3 [3]) | Potency (C33A) | Potency (CAOV3) | Potency (CASKI) | Potency (Es-2) | Potency (HeLa) | Potency (Hek293T) | Potency (JEG-3) | Potency (OV90)

COCC(c1ccc(C(F)(F)F)cc1)N1CCN(C2(C)CCN(C(=O)c3c(C)ncnc3C)CC2)CC1C (stereo not drawn)
inactive: max response (CRL-7250) 4.87% | max response (HaCat [1]) -10.9% | max response (KB-3-1) 8.07% | outcome (NIH3T3 [2]) | Potency (NIH3T3 [3]) | Potency (C33A) | Potency (CAOV3) | Potency (CASKI) | Potency (Es-2) | Potency (HeLa) | Potency (Hek293T) | Potency (JEG-3) | Potency (OV90)

O=c1[nH]cnc2c([C@@H]3N[C@H](CO)[C@@H](O)[C@H]3O)c[nH]c12
inactive: max response (CRL-7250) -8.88% | max response (HaCat [1]) -34.4% | max response (KB-3-1) 7.13% | outcome (NIH3T3 [2]) | Potency (NIH3T3 [3]) | Potency (C33A) | Potency (CAOV3) | Potency (CASKI) | Potency (Es-2) | Potency (HeLa) | Potency (Hek293T) | Potency (JEG-3) | Potency (OV90)
